PubChem BioAssay AID1532 (PCMD, 2009)
Out of some 110,000 compounds screened, about 420 (0.38%) were called active. This is one part of a sample in which actives are shown more often than they occur. Rule as the data show it: active = inhibition above about 30% (passing the limit was not always enough); inconclusive = no clear call, values can overlap the other calls.

System: RmlC (dTDP-4-dehydrorhamnose 3,5-epimerase) and RmlD (dTDP-4-dehydrorhamnose reductase), coupled enzyme assay
Test: RmlC and RmlD coupled enzyme inhibitors, primary screen, biochemical, 384-well, compound mixtures, retest (AID 1532)
Details: 384-well mixture HTS, at 5.5 µM, stronger effect = higher value
[1] = measured here: mean retest inhibition

`Cc1ccc(-c2csc(NCCc3nc4cc(Cl)c(Cl)cc4n3CCOCCO)n2)cc1` was tested, and the inhibition was 7.32% (inactive).
With `C=CCNc1nc(N)c(C(=C(C#N)C#N)c2ccccc2)s1` the inhibition (above what the read-out allows, likely interference) was 654% (active).
In the case of `C=CCNC(=O)c1csc(-c2ccccc2)n1`, the inhibition is reported as 10.9% (inactive).
`CCOC(=O)CN1C(=O)N[C@@H](c2ccc(Br)cc2)C(C(C)=O)=C1C` was tested, and the inhibition was -1.77% (inactive).
With `COC(=O)c1c(C)cc(O)c(C)c1O` the inhibition was 12% (inactive).
In the case of `CC(C)(C)Oc1ccccc1Nc1nc(NCCO)nc(N2CCCC2)n1`, the inhibition is reported as -10.1% (inactive).
In the case of `NC1=NC[C@@H](Cc2ccc(O)cc2)N1CC1CCCCC1`, the inhibition is reported as 10.2% (inactive).
`C=CCOC(=O)C1=C[C@@H](c2ccccc2)C[C@@H](OCc2ccc(CO)cc2)O1` was tested, and the inhibition was 4.95% (inactive).
`CC[C@H](C)[C@@H](C(=O)N1CCNCC1)n1cc([C@@H](N)Cc2ccc(O)cc2)nn1` was tested, and the inhibition was -30% (inactive).
With `CC1(c2nnc(-c3ccncc3)o2)CC(c2cccnc2)=NO1` (centres undefined) the inhibition was -44.9% (inactive).
`O=C1CCC(=O)N(O)CCCCCNC(=O)CCC(=O)N(O)CCCCCNC(=O)CCC(=O)N(O)CCCCCN1` was tested, and the inhibition was -1.74% (inactive).
In the case of `Fc1ccc2nc(Nc3nc4c(s3)CCCC4)sc2c1`, the inhibition is reported as 35.3% (active) and the inhibition [1] is reported as 127%.
With `Fc1ccc2nc(N3CCCCC3)sc2c1` the inhibition was -11.1% (inactive).
With `O=C(CCS(=O)(=O)c1ccccc1)Nc1nc2c(s1)CCCC2` the inhibition was -10.7% (inactive).
With `CCCCN1C(N)=NC[C@@H]1CC1CCCCC1` the inhibition was 6.72% (inactive).
With `NC(=O)[C@H]1CC2(CC(c3cccc(NC(=O)[C@H]4CCC(=O)N4)c3)=NO2)CN1C(=O)c1ccccc1C(=O)c1ccccc1` (some centres undefined) the inhibition was 20.3% (inactive).
`Cc1cccc(NC(=S)NCc2ccc3[nH]c4c(c3c2)CCCC4)c1` was tested, and the inhibition was -2.9% (inactive).
In the case of `COc1ccc(SCCN2CCN(CC(C)C)CCC2=O)cc1`, the inhibition is reported as 8.87% (inactive).
In the case of `CCOC(=O)c1csc(NC(=O)c2ccc(S(=O)(=O)N3CCCC3)cc2)n1`, the inhibition is reported as 96.7% (active) and the inhibition [1] is reported as 82.9%.
For `CCOC(=O)CSc1nnc(NC(=O)c2cccc(S(=O)(=O)N3CCCC3)c2)s1`, the inhibition was 5.07% (inactive).
`COc1ccc(C(=O)Nc2nc(-c3ccc(S(=O)(=O)N4CCOCC4)cc3)cs2)cc1` was tested, and the inhibition was -26.7% (inactive).
With `Cc1nc(-c2ccc(Cl)cc2)sc1C1(C)CC(c2ccccc2F)=NO1` (centres undefined) the inhibition was 7.68% (inactive).
For `COC(=O)C1=C[C@@H](C(=O)OC)[C@@H]2C3=C(C(=O)[C@]2(C)NC(=O)c2ccccc2)[C@H](C)n2c(=O)n(C)c(=O)n2[C@@H]3C1`, the inhibition was 2.28% (inactive).
In the case of `O=C(C1=C[C@H](c2ccc(C(F)(F)F)cc2)C[C@H](OCc2ccc(CO)cc2)O1)N1CCN(Cc2ccccc2)CC1`, the inhibition is reported as 3.78% (inactive).
`CCN1C(=O)N[C@@H](c2ccccc2)C(C(=O)OC)=C1C` was tested, and the inhibition was -30% (inactive).
With `Cc1ccc(C)c(CSc2nc(-c3ccco3)nc3c2c(=O)n(C)c(=O)n3C)c1` the inhibition was 4.13% (inactive).
`C/C=C(/C)C(=O)Nc1cccc(C2=NOC3(C2)C[C@@H](C(N)=O)N(C(=O)C2(C)CC2)C3)c1` (some centres undefined) was tested, and the inhibition was 4.45% (inactive).
`NC(=O)C1=C[C@@H](c2csc3ccccc23)C[C@@H](OCc2ccc(CO)cc2)O1` was tested, and the inhibition was 19.8% (inactive).
With `CCCCCCCCCCCCN1[C@@H](CC(C)=O)c2cc(F)cc(F)c2S1(=O)=O` the inhibition was -11.3% (inactive).
With `COc1ccccc1C1=CC(=O)CCC1` the inhibition was 7.57% (inactive).
For `CC1(C)C2CC[C@]3(C)C(CC=C4[C@@H]5C[C@@](C)(CO)CC[C@]5(C(=O)O)CC[C@]43C)[C@@]2(C)CC[C@@H]1O` (some centres undefined), the inhibition was 9.9% (inactive).
In the case of `CCO[C@@H]1OC(C(=O)NC2CC2)=C[C@H](C)[C@H]1CCCO`, the inhibition is reported as -10.3% (inactive).
For `O=C1N[C@@H](Cc2ccccc2)C(=O)N2[C@@H]3N(S(=O)(=O)c4ccc(F)cc4)c4ccccc4[C@]3(Br)C[C@@H]12`, the inhibition was -18.2% (inactive).
For `COc1ccc(C2/C=C\CN(CC(C)C)CC(=O)N2Cc2ccc(F)cc2)cc1` (centres undefined), the inhibition was -6.08% (inactive).
`COc1ccc(OC)c2[nH]c(=O)c(CCNC(=O)C(C)(C)C)cc12` was tested, and the inhibition was 8.84% (inactive).
For `CCO[C@H]1OC(C(=O)NCc2ccccc2)=C[C@@H](c2coc3ccccc3c2=O)[C@@H]1CCCO`, the inhibition was 1.17% (inactive).
For `CCOC(=O)c1sc(NC(=O)CSc2nc3c(c(=O)n2-c2ccccc2)SCC3)c(C(=O)OCC)c1C`, the inhibition was -104% (inactive).
In the case of `CC(C)(C)n1nc(Cc2cccc3ccccc23)c(C#N)c1N`, the inhibition is reported as -12.7% (inactive).
In the case of `O=c1[nH]snc1-c1c(Cl)cccc1Cl`, the inhibition is reported as -15.8% (inactive).
With `CN(C(=O)c1ccccn1)c1nnc(-c2ccccn2)s1` the inhibition was 73.7% (active) and the inhibition [1] was 110%.
In the case of `NC(=O)c1sc2nc3c(c(-c4ccccc4)c2c1N)CCC3`, the inhibition is reported as -14.4% (inactive).
